In PubChem BioAssay AID1159580 (chemical genetic matrix, 2015):
About 2,000 (36%) of roughly 5,500 compounds were called active. Not shown: some 18% with an inconclusive outcome. Cut-off read from the data, not from the text of the source: active = normalized growth mostly below about 0.91 (no sharp cut-off); inconclusive = no clear call, values can overlap the other calls; inactive = mostly above about 0.92. The list shows a part of the results.

Experiment: chemical genetic growth profiling, strain panel (AID 1159580);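 note: tested at 20 µM; growth read once vehicle control cultures reached saturation at 30 °C; 1 = growth at the plate median or of vehicle wells; lower values mean less growth of the strain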
Conditions: S. cerevisiae deletion strains, growth OD

Measured: normalized growth

FC(F)(F)c1ccnc(-n2ccc(-c3cccs3)n2)n1
inactive: locus YAL013W, strain DEP1, stronger effect = lower value 0.94 | locus YBR229C, strain ROT2, stronger effect = lower value 0.964 | locus YCL061C, strain MRC1, stronger effect = lower value 0.926 | locus YDL101C, strain DUN1, stronger effect = lower value 0.916 | locus YDR150W, strain NUM1, stronger effect = lower value 0.987 | locus YEL061C, strain CIN8, stronger effect = lower value 0.946 | locus YGR078C, strain PAC10, stronger effect = lower value 0.973 | locus YGR229C, strain SMI1, stronger effect = lower value 0.972 | locus YHR087W, strain rtc3, stronger effect = lower value 1.01 | locus YJR043C, strain POL32, stronger effect = lower value 0.963 | locus YJR075W, strain HOC1, stronger effect = lower value 0.964 | locus YKL190W, strain CNB1, stronger effect = lower value 0.952 | locus YLR058C, strain SHM2 (second series), stronger effect = lower value 0.982 | locus YML094W, strain GIM5, stronger effect = lower value 0.887 | locus YMR219W, strain ESC1, stronger effect = lower value 0.995 | locus YMR263W, strain SAP30, stronger effect = lower value 0.955 | locus YNL128W, strain TEP1, stronger effect = lower value 0.953 | locus YNL153C, strain GIM3, stronger effect = lower value 0.955 | locus YNL322C, strain KRE1, stronger effect = lower value 0.994 | locus YNR030W, strain Alg12, stronger effect = lower value 0.891 | locus YPL055C, strain LGE1, stronger effect = lower value 0.881 | locus YPL241C, strain CIN2, stronger effect = lower value 0.9
active: locus YHR030C, strain SLT2, stronger effect = lower value 0.457 | locus YLR039C, strain RIC1, stronger effect = lower value 0.733 | locus YLR085C, strain ARP6, stronger effect = lower value 0.528 | locus YLR262C, strain YPT6, stronger effect = lower value 0.795 | locus YNL298W, strain CLA4 (second series), stronger effect = lower value 0.815 | locus YOL006C, strain TOP1, stronger effect = lower value 0.64 | locus YPR135W, strain CTF4, stronger effect = lower value 0.535
